Results on 107 molecules are retold here after PubChem BioAssay AID449764 (Southern Research Specialized Biocontainment Screening …, 2010).

Molecules are shown by their SMILES. About 1,700 (74%) of roughly 2,300 compounds were called active. How the calls were made is not given here. So high a share suggests a set chosen from earlier hits. Some of the results follow. Entries with a potency or affinity are not part of this list.

A short description of the assay: Mycobacterium tuberculosis H37Rv growth inhibition, no glycerol, confirmatory dose response (AID 449764).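 Further: growth read after 7 days of incubation.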 Particulars: series mostly up to 100 µM.
`COC(=O)C1=C(C)NC(=O)/C1=C\c1cc(C)n(-c2cccc(C)c2)c1C`: the molecule was classed as inactive. Next, `O=C(c1ccc(C#Cc2ccccc2)o1)N1CCN(c2ccccn2)CC1`: “inactive”; `O=C(O)Cc1cnc[nH]1`: “inactive”; `Cc1cc(/C=C/C(=O)O)c(C)n1-c1ccc(Cl)cc1`: “inactive”. Next, `O=C(CCN1C(=O)C2C3C=CC(C3)C2C1=O)Oc1ccc2ccccc2c1` (configuration not stated): “inactive”; `Cc1cc(C2=NNC(=NC3CCCCC3)SC2)c(C)n1-c1c(C)n(C)n(-c2ccccc2)c1=O`: “inactive”; `COC(=O)c1cccc(OC(N)=O)c1`: “inactive”. Take `CCOc1ccc(-n2c(O)c(/C=N/Nc3nnc(C)c(=O)[nH]3)c3ccccc3c2=O)cc1`: the molecule was called inactive. As for `COc1cccc(NC(=O)Nc2nc(SC(C)(C)C)ns2)c1`, the molecule was classed as inactive. Next, `CN(C)S(=O)(=O)c1cccc(NC(=O)CCc2nc3sc4c(c3c(=O)[nH]2)CCCC4)c1`: “inactive”; `Nc1ccc(-c2nc3ccc(-c4nc5ccccc5o4)cc3[nH]2)cc1`: “inactive”. Consider `CC(C)(C)c1nc(SCC(=O)Nc2nc3c(s2)CCCC3)c2ccccc2n1`, for which the result was inactive.

As for `O=C(Nc1cc(Oc2ccccc2)cc([N+](=O)[O-])c1)C12CC3CC(C1)CC(n1cnc(Cl)n1)(C3)C2`, the outcome was inactive. Next, `C/C(=N\NC(=O)c1cc2c(s1)CCC(C)C2)c1ccncc1` (configuration not stated): “inactive”; `CCC1(c2ccccc2)NC(=O)N(CC(=O)Nc2ccc(S(=O)(=O)NC3=NCCCCC3)cc2)C1=O` (configuration not stated): “inactive”; `Nc1cc(C(=O)OCC(=O)NNC(=O)c2cccs2)ccc1Cl`: “inactive”.

Take `CSc1ccc(CNC(=O)C2Cc3cc(S(=O)(=O)N4CCCCC4)ccc3N2C(C)=O)cc1` (configuration not stated): the call was inactive. For `Nc1ncc2[nH]cnc2n1`, the call was inactive. As to `O=C(COc1cc(O)c2c(=O)c3ccccc3oc2c1)OCc1ccccc1`, the molecule was called inactive. As to `CCCc1ccc(OCc2ccccc2)c2c(=O)cc(C(=O)OCC)oc12`, the outcome was inactive.

On to `O=C(c1cc([N+](=O)[O-])ccc1N1CCOCC1)N1CCN(S(=O)(=O)c2cc(Cl)ccc2Cl)CC1`, for which the call was inactive.

Turning to `Cc1ccc(NC(=O)C2CCN(S(=O)(=O)c3ccc4c(c3)NC(=O)C(C)S4)CC2)c(Cl)c1` (configuration not stated), the result was inactive. In the case of `COc1ccc2c(C)nc(Nc3nc(C)c(C)c(=O)[nH]3)nc2c1`, the molecule was classed as inactive. With `COc1ccc(N/C=C/c2nc(SC)nnc2C)cc1`, the molecule was called inactive. Then `COc1ccc(Oc2ccc(N/C=C/C(=O)C(C)(C)C)cc2)cc1`, with “inactive”; and `CCCOc1ccc(C(=O)c2nc3c(n2O)CCCCC3)cc1`, with “inactive”.

Take `CCCc1ncc(CN2CCCC(C(=O)Nc3ccc(-c4cccc(OC)c4)cc3)C2)cn1` (configuration not stated): the result was inactive.

As for `N/C(=N\OC(=O)CCC1CCCC1)c1cccc([N+](=O)[O-])c1`, the outcome was inactive. As for `Cc1ccccc1C(=O)Nc1ccc(N(C)C)c2ccccc12`, the outcome was inactive.

`O=C(N/N=C/c1ccc(Br)s1)c1cccs1`: the call was inactive.

Turning to `CCn1nnc(-c2ccc(N)cc2)n1`, the call was inactive. Then `COc1ccc(C(C(O)C(=O)c2c[nH]c3ccccc23)N2CCN(c3ccc(OC)cc3)CC2)cc1` (configuration not stated), with “inactive”; and `COc1ccc(N2CN=C3SCC(=O)N3C2)cc1`, with “inactive”; and `CCOc1ccc(NC(=S)NC23CN4CN(CN(C4)C2)C3)cc1`, with “inactive”.

Take `CCOC(=O)c1ccc(OC(=O)CCCCCN=C(N)N)cc1`: the molecule was called inactive. Then `COc1ccccc1C(=O)NC(=Nc1nc2ccccc2o1)NC(=O)c1ccccc1OC`, with “inactive”. Consider `O=C(CN1CCN(c2ccc(F)cc2)CC1)N1CCC(Cc2ccccc2)CC1`, for which the outcome was inactive. Next, `CC(=Nc1ccc(C)c(C)c1)C1=C(O)CSC1=O`: “inactive”. Next, `CCOc1ccc(S(=O)(=O)N2CCN(C(=O)c3cc4c(s3)CCCC4)CC2)cc1`: “inactive”; `COc1ccc(NC(NC(=O)c2ccc(OC)cc2)C(Cl)(Cl)Cl)cc1` (configuration not stated): “inactive”; `COc1ccc(-c2ccc(=O)n(Cc3c(F)cccc3Cl)n2)cc1`: “inactive”. Next, `Cc1nc2ccc(NC(=O)N(C(C)C)C(C)C)cc2s1`: “inactive”. Turning to `CCOc1[nH]n(-c2ccccc2)c(=O)c1C=Nc1ccc(OC)cc1`, the molecule was classed as inactive. Next, `O=C(Sc1nnc(-c2ccccc2)o1)N1c2ccccc2Sc2ccccc21`: “inactive”.

As for `O=C(CCN1C(=O)C2CCCCC2C1=O)Nc1nc(-c2ccc(F)c(F)c2)cs1` (configuration not stated), the outcome was inactive. Regarding `COc1ccc(OCc2nnc3n2N=C(c2ccccc2)C(CC(=O)O)S3)cc1` (configuration not stated), the molecule was called inactive.

Turning to `COc1ccc(NC(=O)c2ccc(Cl)c(S(=O)(=O)N3CCc4ccccc4C3)c2)cn1`, the call was inactive.

Regarding `CCOc1ccc(N(C(=O)/C=C/C(=O)Nc2cc(C)on2)C(C(=O)NC2CCCC2)c2ccccc2C)cc1` (configuration not stated), the result was inactive.

Consider `CC(C)Cn1[nH]c2c3c(ccc2c1=O)C(=O)c1ccccc1C3=O`, for which the result was inactive. Take `Cc1ccc(C(=O)Nc2cccc(C(F)(F)F)c2)cc1Nc1ncnc2nc[nH]c12`: the outcome was inactive. Then `Cc1ccc(Cl)cc1N1CCN(Cc2nc3ccsc3c(=O)[nH]2)CC1`, with “inactive”; and `COc1ccc(-c2cc3ccccc3oc2=O)cc1NC(=O)c1ccc([N+](=O)[O-])o1`, with “inactive”. Then `COc1ccc(N2CCN(c3ccnc4cc(Cl)ccc34)CC2)cc1`, with “inactive”; and `Fc1ccc(N/N=C2/CC(c3ccccc3)Oc3ccccc32)c(F)c1` (configuration not stated), with “inactive”. Turning to `Oc1ccc2cc(Br)ccc2c1CN1CCCC1`, the molecule was called inactive. On to `COc1ccc(-c2nc3ccccn3c2CN2CCN(c3ccccc3F)CC2)cc1`, for which the outcome was inactive. `CCOC(=O)C(=NC1CCS(=O)(=O)C1)NNc1ccc(Br)cc1` (configuration not stated): the molecule was classed as inactive.

Regarding `CCOc1ccc(NC(C)c2cc(Cl)ccc2O)cc1` (configuration not stated), the molecule was called inactive. As to `Brc1cccc2sc(N3CCN(c4ccccc4)CC3)nc12`, the outcome was inactive. Turning to `NC(=O)/C(=N\OC(=O)c1ccco1)c1nc(-c2ccc(Br)cc2)cs1`, the outcome was inactive. On to `Cc1cccc(C)c1OCC(O)CN1CCC(CN2C(=O)c3cccc4cccc(c34)C2=O)CC1` (configuration not stated), for which the call was inactive. Take `CC1(C)SC(=S)N(NC(=O)Nc2cccc3ccccc23)C1N(O)C(=O)Nc1ccccc1` (configuration not stated): the molecule was classed as inactive. Then `O=[N+]([O-])c1nn(-c2ccc(Cl)cc2)n(O)c1=NCc1cccnc1`, with “inactive”. Then `CCCCCCC(=O)N/N=C/c1ccc(Br)cc1`, with “inactive”; and `CCCCCCSc1nsc(NC(=O)CC(C)C)n1`, with “inactive”; and `COC(=O)Cc1ccc(NC(=S)Nc2ccccn2)cc1`, with “inactive”. Then `CCOc1ccc(NC(=S)Nc2cc(-c3ccccc3)[nH]n2)cc1`, with “inactive”; and `CC(C)c1ccc2nc(N)sc2c1`, with “inactive”; and `O=C(/C=C/c1ccc(Cl)cc1)N1CCN(c2ccc(Cl)cc2[N+](=O)[O-])CC1`, with “inactive”. As for `COC(=O)c1cc(NC(=O)c2c(F)c(F)c(F)c(F)c2F)cc(C(=O)OC)c1`, the result was inactive.

`NC(=O)N1CCC2(CC1)NC(=O)N(c1ccccc1)N2`: the result was inactive. Then `O=C(/C=C/c1ccc(OCCCF)cc1)Nc1ccnc(-c2ccncc2)n1`, with “inactive”. Consider `Cc1oc(C)c2c(=O)ccc3c(c12)OC(N)=C(C#N)C3c1ccccc1Cl` (configuration not stated), for which the call was inactive.

For `Cc1nn(C(C)(C)C)c(NC(=O)c2ccc(Cl)cc2Cl)c1Br`, the outcome was inactive. For `O=C(c1ccccc1)c1nn(-c2ccc(Cl)cc2)cc1C(=O)c1cc2ccccc2oc1=O`, the outcome was inactive. Then `Cc1ccc(F)cc1CNC(=O)c1cc(COc2ccc3ncccc3c2)on1`, with “inactive”; and `CCN(CC)S(=O)(=O)c1cc(C(=O)Oc2cccc(-c3cnc4ccccc4n3)c2)ccc1Br`, with “inactive”. Next, `Cc1cc(-n2c(C)cc(C(=O)COc3ccc4ccc(=O)oc4c3)c2C)no1`: “inactive”; `COc1ccc(N/C=C(\C2OC(=O)c3ccccc32)[N+](=O)[O-])cc1` (configuration not stated): “inactive”; `CC(C)c1nc2scc(-c3ccc(Cl)cc3)c2c(=O)n1N`: “inactive”. Then `NN/C(=C\[N+](=O)[O-])Nc1ccc(Cl)cc1`, with “inactive”. With `C/C(CC(=O)Nc1ccc2c(c1)OCCO2)=N\NC(=O)c1ccccc1F`, the outcome was inactive. `Cc1ccc2c(c1)Oc1ccc(NC(=O)CCl)cc1C(=O)N2`: the result was inactive. Turning to `CCCc1cc(=O)[nH]c(SCC(=O)N2CCCC2=O)n1`, the molecule was classed as inactive. Then `O=C(Nc1ccc(-n2cccc2)cc1)C1CC1`, with “inactive”; and `O=c1c2ccc(Cl)cc2nc(-c2ccc([N+](=O)[O-])cc2)n1O`, with “inactive”. On to `COc1ccc(N2CCN(Cc3cc4c(cc3O)CCC4)CC2)cc1`, for which the outcome was inactive.

Turning to `C=CCn1c(N)cc(=O)nc1SC(CC)C(=O)Nc1ccc(C(C)=O)cc1` (configuration not stated), the molecule was called inactive.

For the molecule `C[C@H](O)[C@H](O)[C@H]1CNc2nc(N)[nH]c(=O)c2N1`, the result was inactive. As to `CCCCc1ccc(NC(=S)N2CCN(c3ncccn3)CC2)cc1`, the call was inactive.

Consider `C=C(C)C1CCC(C)=C1COC(=O)Nc1ccccc1` (configuration not stated), for which the outcome was inactive.

As for `COC(=O)Cc1ccc(NC(=O)c2ccc(Br)o2)cc1`, the molecule was classed as inactive. Next, `Cc1nc(SCC(=O)Nc2ccc(OCc3ccccc3)cc2)n[nH]1`: “inactive”; `COc1ccc(-c2cc3n(n2)CCc2nc4ccccc4n2-3)cc1`: “inactive”. Next, `C/C(=C\C(=O)c1ccccc1)Nc1ccc(Cl)c(Br)c1`: “inactive”; `COc1ccc(/C(O)=C/Sc2nnc(Cc3ccccc3)o2)cc1`: “inactive”. Next, `CCn1c2ccccc2c2cc(NC(=O)CN(C)CC(=O)Nc3ccc(N4CCOCC4)cc3)ccc21`: “inactive”; `C=CCc1cccc2cc(C(=O)OCC(=O)c3ccccc3)c(=O)oc12`: “inactive”; `COc1cc(/C=C2\C(=O)NN(c3ccc(C)cc3)C2=O)cc([N+](=O)[O-])c1O`: “inactive”. As to `O=C1CCC(=O)N1CNc1ccc(Oc2ccccc2)cc1`, the outcome was inactive. In the case of `O=C(OCc1ccccc1)c1cccc(-c2nnn(Cc3ccccc3)n2)c1`, the outcome was inactive.

With `O=C(CSc1n[nH]c(-c2ccccc2)n1)Nc1ccc(Br)cn1`, the outcome was inactive.

In the case of `CN1CCN2c3ccccc3Cc3ccccc3C2C1` (configuration not stated), the result was inactive. In the case of `CC(C)(C)c1nc2sc3c(c2c(=O)o1)CCCC3`, the call was inactive. Next, `O=c1c2c3c(sc2nc(N2CCNCC2)n1-c1cccc(Cl)c1)CCCCC3`: “inactive”. Next, `CCCCOC(=O)c1c(C)oc2ccc(NS(=O)(=O)c3ccc4c5c(cccc35)C(=O)N4)cc12`: “inactive”; `COC(OC)c1ccnc(-c2ccc(OC(=O)c3cccs3)cc2)n1`: “inactive”.
